# Bioassay records as filed in PubChem.
# MCF10A rerep – inducers of DNA re-replication in MCF 10A breast cells. AID 624296. 350,000 tested, 2.9% active. Potency, µM (series often up to 46.1 µM), without a hit: at the highest dose activity, positive = re-replication, hits mostly activators. MCF 10A DNA re-replication, Hoechst nuclear intensity, 48 h; note: % of control where 0% means no effect; nearly all actives have a fitted effect of over 50% in size
# KB-V1 cytotox – kills drug-selected multidrug resistant KB-V1 cells; 400,000 tested, 3.4% active; KB-V1 MDR cells viability, CellTiter-Glo, 72 h; Potency, µM (titrated, usually from 46.1 µM), usual class: cytotoxic; note: % is set by controls: 0 for no effect and ±100 for the full control effect; nearly all actives have a fitted effect of over 60% in size
#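 Readout: CellTiter-Glo luminescence, 10 min after addition. Cells: KB-V1 MDR subline, 72 h at 37 degrees C with compound. Analysis: corrected, normalized data fitted to concentration-effect curves.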
# HT1080 IDH1KD tx – toxicity to HT-1080 IDH1 knockdown cells (counter line). HT-1080 IDH1 knockdown viability, ATP luminescence, 48 h. Potency, µM (doses to about 46.1 µM), for inactives: at the top dose activity, negative = toxicity, usual class: cytotoxic. 360,000 tested, 2% active;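 note: 0% = DMSO wells and -100% = cell-free medium wells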
#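 Assay cells: HT-1080 with IDH1 knockdown, 750 per well, RPMI/5% FBS. Exposure: 48 h at 37 °C following 2 h pre-incubation. Read: CellTiter-Glo luminescence; fitted concentration-response, curve class assigned.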
# KB-3-1 tox – kills parental KB-3-1 adenocarcinoma cells; Potency, µM (highest dose often 46.1 µM), hits mostly cytotoxic; 400,000 tested, 1.4% active; KB-3-1 viability, CellTiter-Glo ATP luminescence, 72 h; note: % is set by controls: 0 for no effect and ±100 for the full control effect; nearly all actives have a fitted effect of over 60% in size
#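 Using CellTiter-Glo luminescence, growth of non-resistant KB-3-1 adenocarcinoma cells is assessed 72 h after pin-tool compound addition at 37 °C. Normalized responses across the concentration series yield fitted curves.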
# HT1080NT lethal – kills 2HG-producing HT-1080-NT fibrosarcoma cells; Potency, µM (titrated, usually from 46.1 µM), for inactives: at the highest dose activity, negative = less viability, actives largely listed as cytotoxic; AID 686970; HT-1080-NT fibrosarcoma viability, CellTiter-Glo ATP luminescence, 48 h; 360,000 tested, 1.6% active;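 note: NT is the 2HG producing partner of a matched IDH1 knockdown line; 0% = DMSO-treated cells and -100% = media-only wells without cells; nearly all actives have a fitted effect of over 55% in size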
#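 Fibrosarcoma NT cells, 750 per well in 5% FBS RPMI, were exposed to compound for 48 hours. Viability: CellTiter-Glo luminescence.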
# SW480 rerep – DNA re-replication induction in SW480 cells; SW480 DNA re-replication, Hoechst DNA content imaging, 48 h; Potency, µM (series often up to 46.1 µM), without a hit: at the top dose re-replication activation, actives largely listed as activators; 340,000 tested, 1.8% active; note: % of control where 0% means no effect; nearly all actives have a fitted effect of over 55% in size
#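 Image-based DNA-content assay: after two days of treatment, nuclei were labelled with the DNA dye Hoechst and imaged, and hits were compounds raising the count of nuclei showing high fluorescence intensity.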
# * hit, by the source's call; i = inactive; ? = inconclusive; . = no result shown; ! = not confirmed by another sample; [ ] = dose if it differs, or a comment. Shown are actives, neighbours in structure and some others; about 8% of the full set was active somewhere. Calls come from the whole dose curve; as a rule, active = well fitted curve in the direction sought with a large enough effect; inconclusive = small, poorly fitted or top-dose-only effect, or another doubt; inactive = no such curve, though single readings can be large; an effect the other way counts as inactive or inconclusive. Potency is the fitted concentration of half-maximal effect.
SMILES,MCF10A rerep,KB-V1 cytotox,HT1080 IDH1KD tx,KB-3-1 tox,HT1080NT lethal,SW480 rerep
C(=Nc1cnc2ccccc2c1)c1ccncc1,.,i,.,?,.,.
Cc1ccc(SCC(=O)OCC(=O)NCC2CCCCC2)cc1C,1%,i,1%,i,-1%,-15%
COC(=O)[C@]12CCCCC=C1N(Cc1ccco1)C(=O)[C@H](CC(=O)NCc1cccc(C(F)(F)F)c1)C2,.,i,-11%,i,-5%,.
CCCC[C@@H]1Cc2[nH][nH]c(=O)c2[C@H](c2cccc3ccccc23)O1,.,i,26µM*,i,?,.
O=C1c2ccccc2C(=O)C1c1cc2ccccc2cn1,.,i,.,i,.,.
COc1ccc(-c2cn3cc(C(=O)NN)ccc3n2)cc1,-1%,i,?,i,?,-10%
CCC1=Nc2cc(C(=O)NCC3CCCO3)ccc2Sc2ccc(Cl)cc21 (stereo not drawn),12µM*,i,16µM*,9.2µM*,?,?
CCOC(=O)c1c(-c2ccccc2)csc1NC(=O)CSc1nc(C)cc(C)n1,?,i,-13%,i,-9%,0%
CCN(CC)S(=O)(=O)c1cccc(NC(=O)Nc2cccc(C(F)(F)F)c2)c1,23µM*,8.2µM*,21µM*,7.3µM*,?,?
O=C(NCc1ccccn1)c1cc(-c2ccc(Br)cc2)nc2ccccc12,?,2.6µM*,12%,i,9%,-10%
CCCc1nc2cc(C)c(Br)c(C)n2c1CC1CCCCC1,.,i,?,16µM*,?,.
COc1cc(/C=C2\N=C(C)OC2=O)cc(OC)c1OC,2%,i,11%,i,11%,2%
CCSc1nsc(NC(=O)Nc2cccc(OC)c2)n1,2%,?,?,?,?,24%
CCN(CC)CCNC(=O)c1ccc2c(c1NCCO)C(=O)c1ccccc1C2=O,-1%,7.3µM*,?,?,?,?
Cc1cc(NC(=O)CSc2nc3c(cc2C#N)CCC3)no1,?,i,-8%,i,7%,15µM*
Cc1cccc(/C=C2\Sc3ccc(C(=O)N4CCOCC4)cc3N(C)C2=O)c1,0%,i,-23%,i,-3%,7%
Cc1ccc(C(=O)Nc2nc3ccccc3c(=O)s2)cc1,0%,i,7.9µM*,i,?,-4%
Clc1cccc(-c2cc3nc4c(c(NCc5ccco5)n3n2)CCCC4)c1,23%,21µM*,-14%,i,?,?
CCc1ccc(-c2nn(-c3ccccc3)cc2C2SCC(=O)N2Cc2ccco2)cc1 (stereo not drawn),?,i,-13%,i,-8%,4%
Cc1cc(Br)ccc1OCCOCCN1CCCC1,1%,i,-5%,i,-14%,1%
COC(=O)c1cc(C#N)c(N2CCN(C)CC2)nc1C,21µM*,i,1%,i,2%,-70%
CCOc1ccc(NC(=O)c2ccco2)c([N+](=O)[O-])c1,23%,i,?,i,-20%,?
Cc1cc(C(=O)N/N=C/c2cccnc2)c2ccccc2n1,?,i,?,?,?,?
CCOc1ccccc1C1C(C#N)=C(N)Oc2cc(N)ccc21 (stereo not drawn),23µM*,i,-17%,i,7%,?
Cc1cc(C)nc(Sc2ncnc(N)c2[N+](=O)[O-])n1,21µM*,i,?,?,?,?
SMILES,MCF10A rerep,KB-V1 cytotox,HT1080 IDH1KD tx,KB-3-1 tox,HT1080NT lethal,SW480 rerep
CC(=O)c1cccc(N2C(=O)C3C4CCC(C4=C(C)C)C3C2=O)c1 (stereo not drawn),-30%,18µM*,-7%,i,-10%,-111%
Cn1c(=O)c2c(nc(N3CCCCCC3)n2Cc2cccc3ccccc23)n(C)c1=O,?,?,-29%,18µM*,-5%,-7%
COc1ccccc1OCC(=O)Nc1c(C(=O)c2ccc(F)cc2)oc2ccccc12,.,i,.,?,.,.
O=C1N/C(=C/c2ccc(N3CCOCC3)o2)C(=O)N1c1cccc(Cl)c1,?,i,?,?,?,4.6µM*
O=C(Nc1ccc(Cc2ccncc2)cc1)C1CCC(N2C(=O)C3CC=CCC3C2=O)CC1 (stereo not drawn),-12%,15µM*,-21%,i,-25%,2%
CN(C)c1ccc(/C=C/c2ccnc3cc(Cl)cc(Cl)c23)cc1,.,i,.,i,.,.
COc1ccc(OC)c(CNC(=O)Nc2cn(CC(C)C)c(=O)c3ccccc23)c1,.,i,.,i,.,.
CCOC(=O)c1cnn(-c2nc(OC)cc(OC)n2)c1C(F)(F)F,6%,?,4%,i,3%,3%
Nc1nc(-c2ccccc2)c(-c2ccccc2)o1,-9%,i,12%,i,2%,-75%
C=C(C)COc1ccc(-c2[nH]ncc2-c2ccc(Br)cc2)c(O)c1,9.2µM*,12µM*,23µM*,5.8µM*,15µM*,21µM*
CCOC(=O)c1c(-c2ccc(C)o2)csc1NC(=O)CN1CCCCC1,23µM*,?,?,i,?,1%
CCOC(=O)c1c(C)[nH]c(C(=O)OCC(O)=C(C#N)c2nc3ccccc3[nH]2)c1C,13µM*,?,?,i,?,?
O=C(NC(c1ccco1)c1cc(Cl)c2cccnc2c1O)c1ccc(Cl)cc1 (stereo not drawn),.,i,.,i,.,.
N#C/C(=C\C1CC=CCC1)c1nc2ccccc2[nH]1 (stereo not drawn),?,13µM*,?,?,?,?
CC1CCCCC1n1c(=S)[nH]c2ccccc2c1=O (stereo not drawn),?,i,11µM*,i,13µM*,?
N#Cc1c(NC(=O)CSc2ncn[nH]2)sc2c1CCCCC2,-1%,4.1µM*,?,i,?,?
C=CCSc1nsc(NC(=O)Nc2ccc(F)cc2)n1,?,21µM*,2.9µM*,?,16µM*,156%
O=S(=O)(Nc1ccc(Cl)nn1)c1ccccc1,13µM*,i,1%,i,-3%,?
COC(=O)CCC(=O)NC(=S)Nc1sc(C)c(C)c1C(N)=O,1.2µM*,1.6µM*,0.33µM*,0.65µM*,?,?
O=C1CCC[C@@H]2C[C@@]3(C[C@@H]4CCN1[C@H]24)Nc1cc(Cl)ccc1NC3=NC1CCCCC1,8%,i,0%,i,1%,?
